Assay outcomes deposited in PubChem by National Center for Advancing Translational Sciences (NCATS).
In the library only some 7.5% were active in any assay of this set; here they are far more common.
FLuc counter: qHTS profiling assay for firefly luciferase inhibitor/activator using purifed enzyme and Km concentrations of substrates (counterscreen for miR-21 project) | AID 588342, 2011 | Potency, µM (titrated, usually from 57.5 µM), inactives show at the highest dose activity change, negative = inhibition, usual class: inhibitors | purified FLuc, Km substrates, luminescence inhibition | actives 6.9% (n = 360,000);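 further: plate controls were vehicle for no effect and reference inhibitor for full effect; nearly all actives have a fitted effect of over 55% in size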
Target sequence (P08659 whole entry, looked up): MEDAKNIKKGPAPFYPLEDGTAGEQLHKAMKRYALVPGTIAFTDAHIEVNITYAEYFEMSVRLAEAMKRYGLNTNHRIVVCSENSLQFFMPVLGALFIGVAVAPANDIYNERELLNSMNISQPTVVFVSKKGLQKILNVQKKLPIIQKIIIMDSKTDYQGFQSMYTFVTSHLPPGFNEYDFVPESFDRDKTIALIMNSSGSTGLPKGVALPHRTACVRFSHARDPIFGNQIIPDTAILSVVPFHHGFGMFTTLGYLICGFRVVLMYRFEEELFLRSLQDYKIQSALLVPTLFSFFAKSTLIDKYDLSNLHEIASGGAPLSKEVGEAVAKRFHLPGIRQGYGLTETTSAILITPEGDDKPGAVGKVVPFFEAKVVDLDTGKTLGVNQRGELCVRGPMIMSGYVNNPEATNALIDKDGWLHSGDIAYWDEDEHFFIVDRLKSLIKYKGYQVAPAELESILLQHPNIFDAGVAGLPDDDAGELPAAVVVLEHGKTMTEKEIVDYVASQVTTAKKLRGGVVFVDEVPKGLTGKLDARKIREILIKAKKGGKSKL
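Biochemical qHTS of compounds, final roughly 60 µM downward over six points, against 10 nM purified firefly luciferase using Km concentrations of substrates (10 uM D-luciferin, 10 uM ATP) in Tris acetate pH 7.5 buffer; luminescence output.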
Rab9 promoter act: qHTS Assay for Rab9 Promoter Activators | Huh7 Rab9 promoter-luciferase reporter, luminescence, 24 h | AID 485297, 2010 | actives 2.8% (n = 320,000) | Potency, µM (series often up to 9.22 µM), without a hit: top-dose activation, negative = inhibition, most hits filed as activators; further: % of control where 0% means no effect; nearly all actives have a fitted effect of over 60% in size
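Stable Rab9-luc Huh7, 1500 cells/well, 2 h settle; cmpd in DMSO, 24 h, 37 °C/5% CO2; luciferase reagent 10 min RT; luminescence.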
SMN2 splice enh: qHTS Assay for Enhancers of SMN2 Splice Variant Expression; HEK293 SMN2-luciferase splicing reporter, luminescence, 30-36 h; Potency, µM (doses to about 46.1 µM), without a hit: at the top dose activity change, positive = activation, hits mostly activators; actives 2.8% (n = 210,000); AID 1458, 2008; further: % of control where 0% means no effect; nearly all actives have a fitted effect of over 55% in size
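qHTS luciferase splicing reporter: luminescence rises when SMN2 exon 7 is included in transfected HEK293 cells. Compound exposure lasted 30-36 h at 37C, with 4.5 mM final sodium butyrate as control, followed by a ONE-Glo read.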
NPC1 promoter act: qHTS Assay for NPC1 Promoter Activators. Huh7 NPC1 promoter luciferase reporter, 24 h. actives 2.4% (n = 320,000). Potency, µM (titrated, usually from 9.22 µM), for the others: at the highest dose activation, most hits filed as activators; further: % of control where 0% means no effect; nearly all actives have a fitted effect of over 60% in size
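Huh7 reporter cells (NPC1 promoter driving luciferase) are dosed with compound for 24 h at 37 °C, 5% CO2; luciferase detection reagent is then added and luminescence measured after 10 min at ambient temperature.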
ELG1 genotox: qHTS screen for small molecules that induce genotoxicity in human embryonic kidney (HEK293T) cells expressing luciferase-tagged ELG1; HEK293T ELG1-luciferase reporter, luminescence, 16 h; Potency, µM (doses to about 46 µM), inactives show top-dose activity change, positive = activation, actives largely listed as activators; actives 1.3% (n = 330,000); further: % of control where 0% means no effect; nearly all actives have a fitted effect of over 60% in size
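Genotoxic stress is detected as increased luminescence from luciferase-tagged ELG1 in HEK293T cells, measured with ONE-Glo after a 16 hr treatment at 37 °C.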
Numbers without * were called inactive; ? = inconclusive; . = no result given; [ ] = remark or other dose. The call rests on the fitted dose curve; in most records, active means well fitted curve in the direction sought with a large enough effect; inconclusive means small, poorly fitted or top-dose-only effect, or another doubt; inactive means no such curve, though single readings can be large; an effect the other way counts as inactive or inconclusive. Potency means the concentration at half of the fitted maximal effect.

SMILES | FLuc counter | Rab9 promoter act | SMN2 splice enh | NPC1 promoter act | ELG1 genotox
CCOc1ccc(/C=N/NC(=O)c2ccccc2NC(=O)c2ccc(OC)cc2)cc1 | 0.379µM* | ? | 119.1% | ? | 13.5%
Cc1ccc(COc2ccc(-c3nnco3)cc2)cc1 | 9.53µM* | 3.55µM* | . | 2.24µM* | ?
CCN(CC)CCNC(=O)c1ccc(NC(=O)c2cn(-c3ccc(F)cc3)nc2-c2cccc(OC)c2)cc1 | ? | -0.8% | . | 0.5% | ?
COc1ccccc1NC(=O)Nc1ccc(F)c(F)c1 | 16.9µM* | 18.4% | 28.3% | 12.3% | 0.9%
Cn1cc(/C=C2\SC(=O)N(c3ccccc3)C2=O)c2ccccc21 | -7.0% | 3.98µM* | ? | 3.55µM* | ?
O=C(CCC(=O)c1cccs1)c1cccs1 | 4.78µM* | 0.631µM* | . | 1.26µM* | 16.4µM*
CCc1nonc1NC(=O)c1oc2ccc(C)cc2c1C | ? | ? | 20.6% | ? | ?
CCOC(=O)C[n+]1c(C)sc2ccc(OC)cc21 | -19.2% | 0.6% | -1.4% | 1.2% | 0.3%
CCc1cc2c(-c3ccccc3)cc(=O)oc2cc1OC(C)C(C)=O (configuration not stated) | -0.1% | -1.2% | . | -2.9% | 3.4%
CC(C)c1ccc(C(=O)NNC(=O)C2C3CCC(C3)C2C(=O)O)cc1 (configuration not stated) | 7.57µM* | 1.26µM* | . | 0.501µM* | 4.61µM*
COc1cc(Cl)ccc1OCc1cc(C(=O)NCCCN2CCCC2=O)no1 | 21.3µM* | 3.7% | . | 3.0% | 1.1%
COc1ccc(C(=O)NC(=S)NNC(=O)c2ccccc2O)cc1 | 21.3µM* | -0.1% | . | 1.5% | 14.7%
COc1ccccc1NC(=O)c1ccc(-c2ccccc2F)o1 | -8.2%[2.3 µM] | ? | ? | 18.1% | 7.6%
Cc1ccccc1NC(=O)/C(C#N)=C/c1ccc(-c2ccc(Cl)c(C(=O)O)c2)o1 | 19µM* | 3.16µM* | . | 2.82µM* | 11.9%
Nc1c(C(=O)NCC2CCCO2)sc2nc3c(c(-c4ccco4)c12)CC/C3=C\c1ccco1 (configuration not stated) | 5.36µM* | 3.1% | -0.7% | 0.7% | 0.8%
CN(C)c1ccc(/C=C(\Cl)c2nc3ccccc3s2)cc1 | 1.2µM* | 1µM* | -110.8% | 2.51µM* | ?
Cc1[nH]c2ccccc2c1C(=O)CSc1ccc(Cl)cc1 | ? | 26.0% | 8.6% | 22.9% | ?
Cc1ccc(NC(=O)CN2C(=O)NC(C)(c3ccc4c(c3)OCO4)C2=O)cc1 (configuration not stated) | . | . | . | . | -0.9%
Cc1nc2ccccc2cc1OCc1ccccc1 | 16.9µM* | -11.8% | -63.3% | -8.5% | -1.8%
CCOCCCNC(=O)CN1C(=O)CSc2ccc(S(=O)(=O)N3CCOCC3)cc21 | -0.4% | 3.9% | . | 1.9% | -0.9%
O=C(NS(=O)(=O)c1ccc(Cl)cc1)c1ccccc1 | -14.7% | 11.5% | 10.2% | -8.3% | 0.5%
Cc1cc(C(F)(F)F)c2c(n1)sc1c(O)cc(=O)[nH]c12 | -13.0% | 1.8% | 8.7% | 1.3% | -1.0%
NNc1nc2ccc(F)cc2s1 | 19µM* | 22.1% | 21.4% | 15.1% | ?
CCOc1ccc(NC(=O)c2cccc3ccccc23)cc1 | -16.9% | 13.7% | . | -11.0% | 4.1%
O=C(Nc1ccc2[nH]ncc2c1)c1ccccc1Br | 16.9µM* | ? | . | 3.16µM* | 8.4%
SMILES | FLuc counter | Rab9 promoter act | SMN2 splice enh | NPC1 promoter act | ELG1 genotox
O=C(Nc1cccnc1)c1cc(-c2ccc3c(c2)OCO3)on1 | 0.477µM* | 5.5% | -10.7% | 4.5% | ?
O=C1CC(N2CCN(CCc3ccccn3)CC2)C(=O)N1c1ccc(Cl)cc1 (configuration not stated) | -0.9% | 1.3% | 4.4% | -2.0% | -1.7%
O=C(COC(=O)c1ccc(O)cc1O)c1ccc(Cl)cc1 | 16.9µM* | -0.1% | . | 12.6% | 12.5%
COc1ccc(/C=C/C(=O)Oc2cccc(/C=N/NC(=O)COc3c(C)cccc3C)c2)cc1 | -13.6% | 2.82µM* | ? | 1.58µM* | ?
CCS(=O)(=O)N1CCC(c2nc(-c3ccc(C)cc3)no2)CC1 | 15.1µM* | ? | -25.9% | ? | 10.4%
Cc1ccc(C)c(NC(=O)c2nnn(Cc3ccccc3C)c2N)c1 | -11.0% | -3.3% | -10.1% | -3.1% | -0.8%
CCCC(=O)N1CCN(c2ccc(NC(=S)NC(=O)c3cccc(C)c3)cc2)CC1 | 1.1% | -17.0% | -50.5% | -9.3% | -10.8%
COC(=O)c1cc(-c2ccc(OC)cc2)nc2nc(SC)[nH]c(=O)c12 | 5.36µM* | -0.9% | . | -5.0% | 0.5%
Cc1cnc(C(=O)OCC(=O)c2cc(C)n(C)c2C)cn1 | -15.3% | 4.0% | 4.6% | -1.6% | 2.2%
O=C(NCc1cccs1)c1ccncc1 | 1.3% | 2.8% | 4.0% | -1.3% | -2.8%
O=C1c2ccccc2C(=O)N1CCOc1cccc(Br)c1 | 10.7µM* | ? | . | 28.1% | ?
C=CCNC(=O)c1nc2ccccc2s1 | ? | 14.4% | 19.1% | 14.5% | 6.9%
COc1ccc2cc3cc(C(=O)N4CCCCC4C)oc3nc2c1 (configuration not stated) | 3.38µM* | 0.447µM* | . | 1.12µM* | 2.31µM*
CCCCc1ccc(NC(=O)CC(C)(C)C)cc1 | 15.1µM* | ? | . | ? | 15.2%
CCN1/C(=C/C=C/C=C/c2sc3ccccc3[n+]2CC)Sc2ccccc21 | 15.1µM* | -32.0% | -90.2% | -37.6% | -8.4%
Cc1ccc(C2CC2C(=O)NNC(=S)Nc2cccc(C)c2)cc1 (configuration not stated) | -1.1% | -0.5% | 10.0% | -5.0% | -4.9%
CCN1CCN(S(=O)(=O)c2ccc(OC)c3ccccc23)CC1 | 1.4% | -1.8% | . | -2.4% | -4.4%
Cn1c(SCc2ccc(F)cc2)nnc1-c1ccccn1 | ? | 2.24µM* | ? | 4.47µM* | ?
C/C(=N\NC(=O)c1ccc2c(c1)OCO2)c1ccco1 | 9.53µM* | 0.794µM* | 12.6µM* | ? | 14.1%
O=C(Nc1nc2c(Cl)cccc2s1)c1ccc([N+](=O)[O-])o1 | ? | 9.3% | . | -1.9% | -12.1%
CCn1c(-c2cccnc2Cl)nc2cc(Cl)c(Cl)cc21 | ? | 9.8% | -15.1% | -10.0% | -1.3%
